Structures are written as SMILES. Values joined by “and” are separate entries in the source; they are usually repeats but may differ in a detail not shown here. Identical values can stand only once. Inconclusive results are not listed. The source holds several records for some structures; these can differ, active in one and inactive in another. Active and inactive are the calls of the source. Unless noted, the call rests on the fitted dose curve; in most records, active means well fitted curve in the direction sought with a large enough effect in the repeat runs; inconclusive means weak or mixed curves; inactive means no such curve, though single readings can be large; an effect the other way counts as inactive or inconclusive.

A short description of assay [1]: qHTS assay to identify small molecule antagonists of the glucocorticoid receptor (GR) signaling pathway - cell viability counter screen (AID 720693). Further: nearly all actives have a fitted effect of over 55% in size.
Assay [2] can be described thus: qHTS assay for identifying genotoxic compounds that show differential cytotoxicity against isogenic chicken DT40 cell lines with known DNA damage response pathways - wild type cell line (AID 743012). Further: nearly all actives have a fitted effect of over 60% in size. Further: potency means the concentration at half of the fitted maximal effect. An outline of the steps:
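Luminescent ATP viability signal (CellTiter-Glo, 30 min RT) recorded after wild type DT40 cells were incubated with compounds for 40 h at 37 C/5% CO2.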
On the technique in general: Quantitative high-throughput screening tests each substance at several concentrations.

Assay [3] in a line: qHTS assay for identifying genotoxic compounds that show differential cytotoxicity against isogenic chicken DT40 cell lines with known DNA damage response pathways - Rev3 mutant cell line (AID 743014). Further: nearly all actives have a fitted effect of over 55% in size. Further: potency means the concentration at half of the fitted maximal effect.
Assay [4] can be described thus: qHTS assay for identifying genotoxic compounds that show differential cytotoxicity against isogenic chicken DT40 cell lines with known DNA damage response pathways - Rad54/Ku70 mutant cell line (AID 743015). Further: nearly all actives have a fitted effect of over 60% in size. Further: potency means the concentration at half of the fitted maximal effect.
Assay [5] can be described thus: qHTS assay to identify small molecule antagonists of the androgen receptor (AR) signaling pathway - cell viability counter screen (AID 743033; further: nearly all actives have a fitted effect of over 45% in size).
The target in assay [6] is Androgen receptor (Homo sapiens) (UniProt P10275). The experiment in a line: qHTS assay to identify small molecule antagonists of the androgen receptor (AR) signaling pathway (AID 743035; active means well fitted inhibition curve with a large enough effect in the signal ratio in the repeat runs, not every such curve was filed as active; the % refers to the signal ratio). The procedure, abridged:
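Quantitative HTS of the Tox21 10K library used HEK293 AR-UAS-bla cells stimulated with R1881 alongside compound for 16 h at 37C, followed by beta-lactamase FRET detection (LiveBLAzer B/G, 2 h, RT).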

For assay [7] the target is unchanged. The experiment in a line: qHTS assay to identify small molecule agonists of the androgen receptor (AR) signaling pathway using the MDA cell line (AID 743040; further: nearly all actives have a fitted effect of over 20% in size). The procedure, abridged:
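Testing was done with the MDA-kb2 AR-luc line, a human breast carcinoma stably transfected with MMTV-luciferase containing AR and GR response elements. Cells were exposed 16 h at 37C before ONE-Glo luminescence detection.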

The nature of assay [8]: qHTS assay to identify small molecule antagonists of the androgen receptor (AR) signaling pathway using the MDA cell line - cell viability counter screen (AID 743041; further: nearly all actives have a fitted effect of over 45% in size). The procedure, abridged: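 Compound exposure lasted 16 h at 37C in MDA-kb2 AR-luc cells stimulated with R1881. Protease-based CellTiter-Fluor reagent was applied for the final 30 min and fluorescence measured.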

The target of assay [9] is Androgen receptor (Homo sapiens) (UniProt P10275). The assay can be described thus: qHTS assay to identify small molecule antagonists of the androgen receptor (AR) signaling pathway using the MDA cell line (AID 743042; further: nearly all actives have a fitted effect of over 55% in size). An outline of the steps:
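MDA-kb2 breast carcinoma cells carrying MMTV-luciferase (AR/GR responsive) were co-treated with compounds and the agonist R1881 for 16 h at 37C. Inhibition read as ONE-Glo luminescence; CellTiter-Fluor fluorescence measured in parallel for cytotoxicity.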

For assay [10] the target is unchanged. The experiment in a line: qHTS assay to identify small molecule agonists of the androgen receptor (AR) signaling pathway (AID 743036; active means well fitted activation curve with a large enough effect in the signal ratio in the repeat runs, with a control signal flat, not every such curve was filed as active; the % refers to the signal ratio). An outline of the steps:
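Fluorescence from a beta-lactamase FRET substrate served as read-out in AR-UAS-bla GripTite HEK293 cells. Cells were treated with DMSO-dissolved compounds for 16 h at 37C, then with LiveBLAzer B/G substrate for 2 h at room temperature.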

Chain of Androgen receptor (Homo sapiens) (P10275 whole entry, looked up): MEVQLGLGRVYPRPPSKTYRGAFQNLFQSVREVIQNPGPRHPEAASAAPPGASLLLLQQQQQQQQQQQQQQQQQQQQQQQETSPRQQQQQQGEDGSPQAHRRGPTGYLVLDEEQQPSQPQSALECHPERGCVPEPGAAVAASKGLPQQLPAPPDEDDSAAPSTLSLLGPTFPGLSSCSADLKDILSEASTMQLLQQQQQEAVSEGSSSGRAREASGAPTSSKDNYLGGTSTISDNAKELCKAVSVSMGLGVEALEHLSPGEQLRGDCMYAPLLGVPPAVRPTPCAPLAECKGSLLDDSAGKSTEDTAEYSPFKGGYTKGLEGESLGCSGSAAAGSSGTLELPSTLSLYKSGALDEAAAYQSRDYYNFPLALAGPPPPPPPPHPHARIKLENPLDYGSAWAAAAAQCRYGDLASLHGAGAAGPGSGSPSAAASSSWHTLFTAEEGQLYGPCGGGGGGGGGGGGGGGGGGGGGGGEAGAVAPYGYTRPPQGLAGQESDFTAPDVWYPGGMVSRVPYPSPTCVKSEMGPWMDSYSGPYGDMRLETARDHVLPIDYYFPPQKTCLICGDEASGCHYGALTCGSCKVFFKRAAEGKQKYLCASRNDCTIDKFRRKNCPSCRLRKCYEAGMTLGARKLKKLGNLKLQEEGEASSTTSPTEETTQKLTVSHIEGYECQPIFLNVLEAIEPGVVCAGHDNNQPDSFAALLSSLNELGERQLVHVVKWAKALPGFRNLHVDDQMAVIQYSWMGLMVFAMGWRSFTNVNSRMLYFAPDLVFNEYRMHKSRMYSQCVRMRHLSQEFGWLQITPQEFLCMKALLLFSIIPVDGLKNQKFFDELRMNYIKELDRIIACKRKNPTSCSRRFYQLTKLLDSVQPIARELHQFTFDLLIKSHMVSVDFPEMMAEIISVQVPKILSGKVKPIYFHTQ

As for `CC1=C(CC(=O)O)c2cc(F)ccc2/C1=C\c1ccc(S(C)(=O)=O)cc1`, the compound was called inactive in assay [1], in assay [5] and in assay [9]. Further, the Potency entry in assay [2], in assay [3], in [4], in assay [6], in [7] and in [8] was “inactive” each time.
For `COC(=O)c1ccc(OC)cc1`, the compound was called inactive in assay [1] and in assay [5]. The Potency entry in assay [2], in assay [3], in assay [4] and in assay [8] was “inactive” throughout.
Take `Nc1ccc(Oc2ccc(N)c(N)c2)cc1`: the outcome in [1] and in assay [5] was inactive. The Potency in assay [2] was 15.4 µM (active); in assay [3] it was 7.7 µM (active); in assay [4], 13.7 µM (active).
`COC(=O)C(C)O` (centres undefined): the result in [1], in [5], in assay [10] and in assay [9] was inactive. For the same compound, the Potency result in assay [2], in [3], in assay [4], in assay [6], in assay [7] and in assay [8] was “inactive” each time.
For `CC1=C2[C@H](/C=C(\C)C(=O)O)CC[C@@H](C)[C@H]2CC1`, the compound was called inactive in assay [1], in [5], in [10] and in [9]. Also, the Potency entry in assay [2], in assay [3], in [4], in assay [7] and in [8] was “inactive” each time.
As for `CCCc1c2oc(C(=O)O)cc(=O)c2cc2c(=O)cc(C(=O)O)n(CC)c12`, the outcome in [1] and in assay [5] was inactive. Besides, the Potency entry in assay [2], in assay [3], in [4] and in assay [8] was “inactive” each time.
In the case of `CC1=NN(c2cc(Cl)c(S(=O)(=O)O)cc2Cl)C(=O)C1N=Nc1ccc(S(=O)(=O)O)cc1` (centres undefined), the compound was called inactive in assay [1] and in assay [5]. Further, the Potency result in assay [2], in assay [3], in assay [4] and in assay [8] was “inactive” throughout.
Take `CCCC1CCC(=O)O1` (centres undefined): the result in assay [1] and in assay [5] was inactive. Also, the Potency result in assay [2], in [3], in assay [4] and in [8] was “inactive” throughout.
On to `CC(C)O`, for which the outcome in [1] and in [5] was inactive. Moreover, the Potency entry in assay [2], in assay [3], in assay [4] and in assay [8] was “inactive” each time.
With `CCOC(=O)c1ccccc1O`, the compound was called inactive in assay [1] and in assay [5]. For the same compound, the Potency result in assay [2], in assay [3], in assay [4] and in assay [8] was “inactive” throughout.
In the case of `CN1CCN(c2c(F)cc3c(=O)c(C(=O)O)cn4c3c2SCC4)CC1`, the outcome in assay [1] and in [5] was inactive. Moreover, the Potency was 10.6 µM (active) in assay [2], 18.8 µM (active) in assay [3] and 21.1 µM (active) in [4]. The Potency result in [8] was “inactive”.
`FC(F)(F)c1ccccc1`: the outcome in assay [1] and in assay [5] was inactive. Moreover, the Potency entry in [2], in assay [3], in assay [4] and in [8] was “inactive” in each case.
As for `CC(=O)Nc1ccc(C)c(Cl)c1`, the call in assay [1] and in [5] was inactive. The Potency entry in assay [2], in assay [3], in assay [4] and in [8] was “inactive” each time.
On to `C=CC1CO1` (centres undefined), for which the call in assay [1] and in assay [5] was inactive. Moreover, the Potency result in assay [2], in assay [3], in assay [4] and in [8] was “inactive” each time.
As for `COc1cc(Cl)ccc1Cl`, the outcome in assay [1] and in assay [5] was inactive. The Potency result in [2], in assay [3], in [4] and in [8] was “inactive” in each case.
With `CC1=C(O)C(=O)OC1C` (centres undefined), the compound was classed as inactive in assay [1] and in assay [5]. The Potency entry in assay [2], in assay [3], in assay [4] and in assay [8] was “inactive” throughout.
Take `CC(=O)Oc1cc(C(C)C)c(OCCN(C)C)cc1C`: the outcome in assay [1] and in assay [5] was inactive. Besides, the Potency result in assay [2], in assay [3], in [4] and in assay [8] was “inactive” throughout.
For `C[C@]12C(=O)OC(=O)[C@H]1[C@H]1C=C[C@@H]2C1`, the call in [1] and in assay [5] was inactive. The Potency entry in assay [2], in assay [3], in assay [4] and in [8] was “inactive” each time.
As for `Cc1cccc(C)c1NC(=O)CN1CCCCCC1`, the compound was called inactive in [1] and in assay [5]. Further, the Potency entry in assay [2], in assay [3], in assay [4] and in assay [8] was “inactive” in each case.
With `CC(C)C(=O)OCC(C)(C)C(O)C(C)C` (centres undefined), the call in assay [1] and in [5] was inactive. For the same compound, the Potency entry in assay [2], in assay [3], in assay [4] and in assay [8] was “inactive” each time.
Regarding `ClC(Cl)Cl`, the compound was classed as inactive in assay [1] and in assay [5]. Further, the Potency result in assay [2], in [3], in assay [4] and in [8] was “inactive” in each case.
On to `O=C1CCCc2ccccc21`, for which the compound was called inactive in assay [1] and in assay [5]. The Potency result in assay [2], in assay [3], in [4] and in [8] was “inactive” throughout.
In the case of `CCOC(=O)C1CC(=O)C(=C(O)C2CC2)C(=O)C1` (centres undefined), the compound was called inactive in assay [1] and in assay [5]. The Potency entry in [2], in assay [3], in [4] and in assay [8] was “inactive” in each case.
Take `C=CC(C)(O)CC/C=C(\C)CCC=C(C)C` (centres undefined): the compound was called inactive in assay [1] and in assay [5]. In addition, the Potency result in assay [2], in assay [4] and in [8] was “inactive” each time. Further, in [3], the Potency result was “inactive and 4.33 µM (active)”.
`COc1ccc2nc(NC(=O)Nc3ccccc3)sc2c1`: the outcome in assay [1] and in assay [5] was inactive. For the same compound, the Potency in [2] was 18.8 µM (active); in [3], 26.6 µM (active); in assay [4] it was 16.8 µM (active). The Potency result in assay [8] was “inactive”.
With `O=C1CCC(C2CCCCC2)CC1`, the compound was called inactive in [1] and in assay [5]. For the same compound, the Potency result in assay [2], in assay [3], in assay [4] and in assay [8] was “inactive” in each case.
Turning to `Clc1cccc(-c2cc(Cl)cc(Cl)c2)c1`, the result in assay [1] and in assay [5] was inactive. In addition, the Potency result in [2], in assay [3], in [4] and in assay [8] was “inactive” in each case.
With `CCc1nnc(NS(=O)(=O)c2ccc(N)cc2)s1`, the compound was called inactive in assay [1] and in assay [5]. The Potency entry in assay [2], in assay [3], in assay [4] and in [8] was “inactive” throughout.
With `O=c1oc2c(O)c(O)cc3c(=O)oc4c(O)c(O)cc1c4c23`, the call in [1] and in [5] was inactive. Also, the Potency entry in assay [2], in [3], in assay [4] and in [8] was “inactive” each time.
`O=C1C=CC(=O)O1`: the call in [1] and in assay [5] was inactive. For the same compound, the Potency entry in assay [2], in [3], in [4] and in assay [8] was “inactive” in each case.

The values above are taken from PubChem BioAssay (Tox21).
